PubChem BioAssay AID1159580 (chemical genetic matrix, 2015)
Several values for one entry are separate records, joined by “and”; a condition that tells them apart may be missing. Equal entries are not always repeated. In all, about 5,500 compounds went through this assay and about 2,000 (36%) were called active. About 18% were inconclusive and are not listed. The list shows a part of the results. A number with no mark means an inactive call. Cut-off read from the data, not from the text of the source: active = normalized growth mostly below about 0.91 (no sharp cut-off); inconclusive = no clear call, values can overlap the other calls; inactive = mostly above about 0.92.

Assay: chemical genetic growth profiling, strain panel (AID 1159580);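 note: tested at 20 µM; growth read once vehicle control cultures reached saturation at 30 °C; 1 = growth at the plate median or of vehicle wells; lower values mean less growth of the strain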
Conditions: S. cerevisiae deletion strains, growth OD

Q: Which normalized growth (locus YAL013W, strain DEP1, hits give low values) does the source give for COc1ccc2cc1Oc1ccc(cc1)C[C@H]1c3cc(c(OC)cc3CCN1C)Oc1c(OC)c(OC)cc3c1[C@H](C2)N(C)CC3 here?
A: Its normalized growth is 1.01.

Q: What about the normalized growth (locus YAL021C, strain ccr4, hits give low values) of the same compound?
A: Its normalized growth is 0.853 (active).

Q: And the normalized growth (locus YAL026C, strain drs2, hits give low values)?
A: Its normalized growth is 1.

Q: What about the normalized growth (locus YAL030W, strain snc1, hits give low values) of the same compound?
A: Its normalized growth is 1.01.

Q: What about the normalized growth (locus YBL061C, strain skt5, hits give low values) of the same compound?
A: Its normalized growth is 1.01.

Q: And the normalized growth (locus YBR009C, strain hhf1, hits give low values)?
A: Its normalized growth is 0.982.

Q: What about the normalized growth (locus YBR021W, strain FUR4, hits give low values) of the same compound?
A: Its normalized growth is 0.596 (active).

Q: And the normalized growth (locus YBR023C, strain chs3, hits give low values)?
A: The normalized growth was 1.01.

Q: What about the normalized growth (locus YBR171W, strain sec66, hits give low values) of the same compound?
A: Its normalized growth is 1.02.

Q: What about the normalized growth (locus YBR229C, strain ROT2, hits give low values) of the same compound?
A: Its normalized growth is 1.01.

Q: And the normalized growth (locus YBR231C, strain swc5, hits give low values)?
A: The normalized growth was 0.988.

Q: And the normalized growth (locus YBR279W, strain paf1, hits give low values)?
A: Its normalized growth is 0.998.

Q: What about the normalized growth (locus YCL011C, strain gbp2, hits give low values) of the same compound?
A: The normalized growth was 0.988.

Q: What about the normalized growth (locus YCL016C, strain dcc1, hits give low values) of the same compound?
A: The normalized growth was 0.968.

Q: What about the normalized growth (locus YCL029C, strain bik1, hits give low values) of the same compound?
A: Its normalized growth is 1.03.

Q: What about the normalized growth (locus YCL069W, strain vba3, hits give low values) of the same compound?
A: The normalized growth was 1.01.

Q: And the normalized growth (locus YCR088W, strain abp1, hits give low values)?
A: Its normalized growth is 1.01.

Q: What about the normalized growth (locus YDL005C, strain med2, hits give low values) of the same compound?
A: Its normalized growth is 1.

Q: And the normalized growth (locus YDL035C, strain GPR1, hits give low values)?
A: The normalized growth was 0.977.

Q: What about the normalized growth (locus YDL040C, strain nat1, hits give low values) of the same compound?
A: Its normalized growth is 1.

Q: And the normalized growth (locus YDL074C, strain BRE1, hits give low values)?
A: Its normalized growth is 0.972.

Q: What about the normalized growth (locus YDL101C, strain DUN1, hits give low values) of the same compound?
A: The normalized growth was 1.01.

Q: What about the normalized growth (locus YDL134C, strain PPH21, hits give low values) of the same compound?
A: The normalized growth was 1.01.

Q: What about the normalized growth (locus YDL185W, strain tfp1, hits give low values) of the same compound?
A: Its normalized growth is 1.01.

Q: And the normalized growth (locus YDL192W, strain arf1, hits give low values)?
A: The normalized growth was 0.997.

Q: What about the normalized growth (locus YDR001C, strain nth1, hits give low values) of the same compound?
A: Its normalized growth is 1.02.

Q: What about the normalized growth (locus YDR069C, strain doa4, hits give low values) of the same compound?
A: The normalized growth was 0.733 (active).

Q: And the normalized growth (locus YDR101C, strain arx1, hits give low values)?
A: Its normalized growth is 1.01.

Q: What about the normalized growth (locus YDR137W, strain rgp1, hits give low values) of the same compound?
A: Its normalized growth is 0.998.

Q: And the normalized growth (locus YDR150W, strain NUM1, hits give low values)?
A: Its normalized growth is 1.01.

Q: What about the normalized growth (locus YDR159W, strain sac3, hits give low values) of the same compound?
A: The normalized growth was 1.02.

Q: And the normalized growth (locus YDR162C, strain NBP2, hits give low values)?
A: Its normalized growth is 0.974.

Q: And the normalized growth (locus YDR195W, strain ref2)?
A: The normalized growth was 1.02.

Q: And the normalized growth (locus YDR297W, strain sur2, hits give low values)?
A: The normalized growth was 1.

Q: What about the normalized growth (locus YDR318W, strain mcm21, hits give low values) of the same compound?
A: The normalized growth was 1.

Q: What about the normalized growth (locus YDR334W, strain swr1, hits give low values) of the same compound?
A: Its normalized growth is 1.01.

Q: And the normalized growth (locus YDR335W, strain msn5, hits give low values)?
A: Its normalized growth is 0.999.

Q: What about the normalized growth (locus YDR388W, hits give low values) of the same compound?
A: The normalized growth was 0.241 (active).

Q: And the normalized growth (locus YDR392W, strain spt3, hits give low values)?
A: Its normalized growth is 0.79.

Q: And the normalized growth (locus YDR502C, strain sam2, hits give low values)?
A: Its normalized growth is 0.99.

Q: And the normalized growth (locus YEL003W, strain gim4, hits give low values)?
A: Its normalized growth is 0.998.

Q: What about the normalized growth (locus YEL037C, strain rad23, hits give low values) of the same compound?
A: The normalized growth was 0.989.

Q: And the normalized growth (locus YEL061C, strain CIN8 (second series), hits give low values)?
A: The normalized growth was 1.01.

Q: What about the normalized growth (locus YEL061C, strain CIN8, hits give low values) of the same compound?
A: The normalized growth was 1.01.

Q: And the normalized growth (locus YER015W, strain faa2, hits give low values)?
A: The normalized growth was 0.997.

Q: What about the normalized growth (locus YER016W, strain bim1, hits give low values) of the same compound?
A: The normalized growth was 1.

Q: What about the normalized growth (locus YER110C, hits give low values) of the same compound?
A: The normalized growth was 1.03.

Q: And the normalized growth (locus YER111C, strain swi4, hits give low values)?
A: Its normalized growth is 0.997.

Q: And the normalized growth (locus YER155C, strain BEM2 (second series), hits give low values)?
A: Its normalized growth is 0.887.

Q: And the normalized growth (locus YER155C, strain BEM2, hits give low values)?
A: Its normalized growth is 1.03.

Q: And the normalized growth (locus YER167W, strain BCK2, hits give low values)?
A: The normalized growth was 0.964.

Q: And the normalized growth (locus YFR010W, strain ubp6, hits give low values)?
A: The normalized growth was 0.854 (active).

Q: And the normalized growth (locus YGL078C, strain dbp3, hits give low values)?
A: Its normalized growth is 1.01.

Q: And the normalized growth (locus YGL086W, strain mad1, hits give low values)?
A: Its normalized growth is 0.983.

Q: What about the normalized growth (locus YGL167C, strain pmr1, hits give low values) of the same compound?
A: Its normalized growth is 1.

Q: What about the normalized growth (locus YGL173C, strain kem1, hits give low values) of the same compound?
A: Its normalized growth is 1.02.

Q: And the normalized growth (locus YGL227W, strain vid30, hits give low values)?
A: Its normalized growth is 0.997.

Q: And the normalized growth (locus YGL240W, strain doc1, hits give low values)?
A: Its normalized growth is 1.01.

Q: What about the normalized growth (locus YGL248W, strain PDE1, hits give low values) of the same compound?
A: Its normalized growth is 1.

Q: What about the normalized growth (locus YGL253W, strain hxk2, hits give low values) of the same compound?
A: Its normalized growth is 1.01.

Q: And the normalized growth (locus YGR078C, strain PAC10, hits give low values)?
A: The normalized growth was 0.996.

Q: What about the normalized growth (locus YGR135W, strain pre9, hits give low values) of the same compound?
A: Its normalized growth is 0.931.

Q: What about the normalized growth (locus YGR229C, strain SMI1, hits give low values) of the same compound?
A: Its normalized growth is 0.993.

Q: And the normalized growth (locus YGR252W, strain gcn5, hits give low values)?
A: The normalized growth was 0.855.

Q: And the normalized growth (locus YHR013C, strain ard1, hits give low values)?
A: Its normalized growth is 0.902.

Q: What about the normalized growth (locus YHR027C, strain rpn1, hits give low values) of the same compound?
A: The normalized growth was 1.02.

Q: And the normalized growth (locus YHR030C, strain SLT2, hits give low values)?
A: Its normalized growth is 1.01 and 1.

Q: What about the normalized growth (locus YHR079C, strain IRE1 (second series), hits give low values) of the same compound?
A: The normalized growth was 1.01.

Q: And the normalized growth (locus YHR079C, strain IRE1, hits give low values)?
A: The normalized growth was 0.987.

Q: And the normalized growth (locus YHR094C, strain hxt1, hits give low values)?
A: Its normalized growth is 1.02.

Q: What about the normalized growth (locus YHR129C, strain ARP1, hits give low values) of the same compound?
A: The normalized growth was 1.01.

Q: What about the normalized growth (locus YHR142W, strain chs7, hits give low values) of the same compound?
A: The normalized growth was 1.01.

Q: And the normalized growth (locus YHR200W, strain rpn10, hits give low values)?
A: The normalized growth was 0.989.

Q: And the normalized growth (locus YIL066C, strain RNR3, hits give low values)?
A: Its normalized growth is 1.

Q: And the normalized growth (locus YIL073C, strain SPO22, hits give low values)?
A: Its normalized growth is 1.31.

Q: And the normalized growth (locus YIL125W, strain kgd1, hits give low values)?
A: Its normalized growth is 1.01.

Q: What about the normalized growth (locus YIR030C, strain dcg1, hits give low values) of the same compound?
A: The normalized growth was 1.02.

Q: What about the normalized growth (locus YJL092W, strain hpr5, hits give low values) of the same compound?
A: The normalized growth was 1.01.

Q: What about the normalized growth (locus YJL095W, strain BCK1 (second series), hits give low values) of the same compound?
A: The normalized growth was 1.02.

Q: And the normalized growth (locus YJL095W, strain BCK1, hits give low values)?
A: The normalized growth was 1.02 and 1.06.

Q: What about the normalized growth (locus YJL115W, strain asf1, hits give low values) of the same compound?
A: The normalized growth was 1.01.

Q: What about the normalized growth (locus YJL129C, strain trk1, hits give low values) of the same compound?
A: The normalized growth was 1.01.

Q: And the normalized growth (locus YJL134W, strain LCB3, hits give low values)?
A: The normalized growth was 1.02.

Q: What about the normalized growth (locus YJL154C, strain vps35, hits give low values) of the same compound?
A: Its normalized growth is 1.

Q: What about the normalized growth (locus YJL164C, strain tpk1, hits give low values) of the same compound?
A: Its normalized growth is 0.986.

Q: And the normalized growth (locus YJL166W, strain qcr8, hits give low values)?
A: Its normalized growth is 0.984.

Q: What about the normalized growth (locus YJL168C, strain set2, hits give low values) of the same compound?
A: Its normalized growth is 1.01.

Q: What about the normalized growth (locus YJL187C, strain SWE1 (second series), hits give low values) of the same compound?
A: The normalized growth was 1.

Q: What about the normalized growth (locus YJR043C, strain POL32, hits give low values) of the same compound?
A: The normalized growth was 0.996.

Q: What about the normalized growth (locus YJR066W, strain TOR1, hits give low values) of the same compound?
A: Its normalized growth is 0.955.

Q: What about the normalized growth (locus YJR075W, strain HOC1, hits give low values) of the same compound?
A: The normalized growth was 0.924.
